PubChem BioAssay AID504766 (The Scripps Research Institute Molecular Screening Center, 2011)
Hit rate of the full screen: of about 340,000 compounds, about 3,400 (1%) were called active. The entries come from a sample that favours actives as a whole. A number with no mark means an inactive call.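 Rule for the calls: active = inhibition above the mean over all tested compounds plus 3 SD (cut at about 4.2% in these data); inactive = the rest.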

Target: Nuclear receptor subfamily 0 group B member 1 (Homo sapiens) (UniProt P51843)
Test: DAX1 (NR0B1) inhibitors, primary screen, cell-based, HEK293, Gal4-DAX1, luciferase luminescence (AID 504766);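 note: 0% = DAX1-transfected cells with DMSO and 100% = empty-vector control cells with DMSO; inhibition shows as a rise in luminescence from relieved DAX1 repression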
Details: HEK293 Gal4-DAX1 luciferase reporter, at 6.75 µM, hits give high values

Nuclear receptor subfamily 0 group B member 1 (Homo sapiens), sequence (P51843 207-470 limits assumed): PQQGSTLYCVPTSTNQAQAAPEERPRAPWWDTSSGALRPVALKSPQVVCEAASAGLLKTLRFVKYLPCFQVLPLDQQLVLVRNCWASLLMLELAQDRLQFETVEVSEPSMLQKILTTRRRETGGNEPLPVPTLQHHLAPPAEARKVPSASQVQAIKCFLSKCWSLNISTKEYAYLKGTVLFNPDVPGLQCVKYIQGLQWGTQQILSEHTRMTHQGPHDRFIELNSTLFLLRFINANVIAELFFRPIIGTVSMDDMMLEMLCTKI

SMILES	inhibition
CCC(=O)Nc1ccc2nn(-c3ccc(F)cc3)nc2c1	1.93%
Cc1ccc(S(=O)(=O)/N=C2\C=C(NS(=O)(=O)c3ccc(C)cc3)C(=O)c3ccccc32)cc1	-1.06%
CCOC(=O)C(C(=O)c1ccccc1)C(c1ccccc1)c1nccc2ccccc12 (stereo unspecified)	-0.83%
Cc1cccc(NC(=O)C(C)SCc2ccccc2)c1 (stereo unspecified)	-1.2%
O=C(NN=Cc1ccc([N+](=O)[O-])cc1)C1CC1	0.79%
COc1ccc(-c2nnc3ccc(SCc4ccccc4)nn23)cc1	0.1%
CCCc1c(C)nc2scc(-c3ccc(Cl)cc3)n2c1=O	1.4%
CNS(=O)(=O)c1ccc2c(c1)[nH]c(=S)n2C	0.47%
O=C(CC(c1ccccc1)c1ccccc1)NCC(O)c1ccc([N+](=O)[O-])cc1 (stereo unspecified)	0.2%
CC1C(=O)N(Cc2cn(Cc3ccco3)nn2)CCS(=O)(=O)N1Cc1ccc(-c2cccc(CO)c2)cc1 (stereo unspecified)	0.37%
Cc1cccc(S(=O)(=O)N(C)C[C@H]2OCc3cnnn3CCCC(=O)N([C@@H](C)CO)C[C@H]2C)c1	2.68%
COc1ccc(C(=O)Nc2nncs2)c(OC)c1	5.95% (active)
C[C@H](CO)N1C[C@H](C)[C@@H](CN(C)C(=O)C2CCCCC2)OCc2cnnn2CCCC1=O	0.86%
CCCCN(C(=O)CSCc1ccc(C)cc1)c1c(N)n(Cc2ccccc2)c(=O)[nH]c1=O	0.19%
C[C@@H]1CN([C@@H](C)CO)C(=O)CCCn2nncc2CO[C@@H]1CN(C)S(=O)(=O)c1ccc(-c2ccccc2)cc1	0.31%
O=C(c1ccco1)N1CCN(CCOc2ccccc2)CC1	3.53%
CCOC(=O)N1CCN(C(=O)c2cc3c(-c4ccc(Cl)cc4)nn(C)c3s2)CC1	4.96% (active)
COc1ccccc1OCCNC(=O)CCNC(=O)c1ccccc1Cl	0.98%
Cc1ccc(NC(=O)c2sccc2C)cc1[N+](=O)[O-]	5.25% (active)
CCCCN1C(=O)C(CC(=O)NCc2cccs2)CC(C(=O)N2CCOCC2)=C1C (stereo unspecified)	1.03%
CCCCN1C(=O)C(CC(=O)NC(c2ccccc2)c2ccccc2)CC(C(=O)N2CCOCC2)=C1C (stereo unspecified)	0.88%
O=C1OCCC1=COCCCCOC=C1CCOC1=O	-0.66%
C[C@H]1CN([C@@H](C)CO)C(=O)CCCn2nncc2CO[C@@H]1CN(C)Cc1ccc(Oc2ccccc2)cc1	-1.44%

SMILES	inhibition
Cc1ccc(OCc2nc3ccccc3n2C)cc1	4.76% (active)
Cc1cc2ccccc2n1CCC(=O)O	6.77% (active)
CCc1ccc(N(CC(=O)Nc2sc3c(c2C(=O)OC)CCCC3)S(C)(=O)=O)cc1	5.84% (active)
Cc1ccc(CSc2nsc(C)c2C#N)cc1	4.45% (active)
COc1ccc(NC(=O)C2COc3ccccc3O2)cc1 (stereo unspecified)	5.29% (active)
Nc1cccc(OCCCCCOc2cccc(N)c2)c1	-0.21%
COc1ccccc1C(=O)Nc1ccc(NC(=O)c2ccco2)c(C)c1	-0.21%
C[C@@H]1CN([C@@H](C)CO)C(=O)c2cc(Br)cnc2O[C@@H]1CN(C)C(=O)C1CCCCC1	1.82%
COc1cccc(NC(=S)NC(=O)c2c(Cl)c(C)nn2C)c1	4.28% (active)
CNC(=O)C[C@H]1C(=O)N(Cc2ccccc2)C[C@@H]1CSC	0.53%
Cn1nc(-c2ccccc2)c2cc([N+](=O)[O-])ccc21	0.55%
CC1(C)CN(Cc2cccnc2)C(=O)[C@H]1CC(=O)Nc1ccc(Br)cc1	-0.18%
COC(=O)C[C@H]1C[C@@H]2c3cc(NC(=O)Nc4ccccc4)ccc3O[C@@H]2[C@@H](CO)O1	2.2%
O=C(NCC(=O)N(c1ccccc1)C(C(=O)NCC1CCCO1)c1ccccc1)c1cccs1 (stereo unspecified)	-0.74%
NC(=O)C1(Nc2ccccc2Cl)CCCC1	4.62% (active)
COc1ccc(-c2nnc(SC(=O)N3c4ccccc4Sc4ccccc43)o2)cc1	-1.53%
CC(Sc1ncnc2c1cnn2-c1ccccc1)C(=O)Nc1ccc(N2CCOCC2)cc1 (stereo unspecified)	-0.48%
CC(=O)c1cccc(NC(=O)C2COc3ccccc3O2)c1 (stereo unspecified)	2.01%
CC(=O)Nc1ccc(SCC(=O)NC(=O)c2ccc(Cl)cc2)cc1	0.53%
O=C(Nc1ccc(Cl)cn1)c1ccccc1-c1ccccc1	1.12%
CCCN(C(=O)CSc1nnnn1C)c1c(N)n(Cc2ccccc2)c(=O)[nH]c1=O	5.42% (active)
CC(C)CCC(=O)Nc1cc(S(=O)(=O)N2CCOCC2)ccc1N1CCCC1	-0.01%
Cc1nc(-c2ccccc2)sc1C(=O)/C=C/c1ccccc1	5.32% (active)

SMILES	inhibition
CCCOC(=O)Cc1c(O)c2ccccc2[nH]c1=O	-0.26%
CCOC(=O)c1cnn2c(SC)ncnc12	0.53%
COc1ccc(-c2noc(-c3cccc(OC)c3OC)n2)cc1OC	4.33% (active)
CCN(Cc1ccncc1)C(=S)Nc1ccccc1C	0.81%
CC1(C)NC(=O)N(CC(=O)Nc2ccc(-c3ccccc3)cc2)C1=O	1.36%
NS(=O)(=O)c1ccc(CNC(=O)c2cc(S(=O)(=O)N3CCOCC3)ccc2N2CCCC2)cc1	-0.73%
COCOCCn1cc(CN2CCS(=O)(=O)N(Cc3ccc(-c4ccccc4)cc3)C(CC(C)C)C2=O)nn1 (stereo unspecified)	-1.62%
Cc1ccc(S(=O)(=O)N2CCC(C(=O)N3CCCCCCC3)CC2)cc1	-0.36%
O=C(O)C1CCCN1c1nc(Cl)ccc1[N+](=O)[O-] (stereo unspecified)	-0.69%
Cn1c(=O)c([N+](=O)[O-])c(Oc2ccccc2)c2ccccc21	1.91%
Cc1ccc(S(=O)(=O)N2C[C@H]3n4c(=O)ccc(=O)n4C[C@H](OC(=O)NC4CCCC4)[C@@]3(O)C2)cc1	0.12%
COc1ccc(S(=O)(=O)N2CCC(C(=O)NCCC(=O)NCCc3cccc(F)c3)CC2)cc1	0.25%
Cn1c(CSCC(=O)Nc2ccccc2)nnc1SCc1ccccc1	-0.77%
CC1CCCC(C)N1C(=O)COC(=O)c1ccccc1C(=O)c1ccccc1 (stereo unspecified)	1.22%
O=C(Nc1ccc2nccnc2c1)c1ccco1	5.48% (active)
O=C(COC(=O)c1cncc(Br)c1)Nc1ccc(S(=O)(=O)N2CCOCC2)cc1	1.32%
COc1cccc(OC)c1C(=O)Nc1ccc2c(c1)n(C)c(=O)n2C	1.46%
Cc1ccc(CCNC(=O)CN2C(=O)CSc3ccc(S(=O)(=O)N4CCOCC4)cc32)cc1	0.18%
O=C(c1cccc(F)c1)N1CCC(O)(c2cccnc2)CC1	1.7%
COc1cccc(-c2nn(C)c3sc(C(=O)N4CCN(c5ccccc5)CC4)cc23)c1	-1.01%
O=Cc1cn(CCOc2ccc(F)cc2)c2ccccc12	-0.3%
Cn1c(CNc2nc(-c3ccccc3)cs2)nnc1SCC(=O)c1ccccc1	-1.22%
C[C@@H]1CCCCO[C@H](CN(C)Cc2ccccc2)[C@@H](C)CN([C@H](C)CO)C(=O)c2cc(NS(=O)(=O)c3ccc(Cl)cc3)ccc2O1	-0.88%

SMILES	inhibition
COCCNC(=O)CSc1nc(N)c(NC(=O)c2ccco2)c(=O)[nH]1	0.48%
CN1CCN(/N=C/c2ccc(-c3ccc([N+](=O)[O-])cc3)o2)CC1	4.57% (active)
CN(C)/C=C(/C(=O)c1ccccc1)S(=O)(=O)c1ccc(Cl)cc1	-0.08%
O=C(CSC(=S)N1CCCCC1)c1c(F)cccc1F	8.18% (active)
O=C(NCCc1ccco1)c1ccc(OCc2cn3ccccc3n2)cc1	0.65%
CC(C)CC1C(=O)N(Cc2cn(CC3CCCCC3)nn2)CCS(=O)(=O)N1Cc1ccc(-c2ccc(Cl)cc2)cc1 (stereo unspecified)	0.42%
O=C(/C=C\c1ccc2c(c1)OCO2)NC1(C(=O)Nc2ccc3c(c2)OCCO3)CCCCC1	-0.83%
Cn1nc(N)c2ncc(C(Cl)(Cl)Cl)nc21	0.87%
CCn1c(SCC(=O)Nc2ccc3c(c2)OCCO3)nnc1C(C)C	2.27%
O=C(CSC(=S)N1CCOCC1)c1ccccc1	-3.24%
O=C(c1cccs1)N1C[C@H](n2cc(C3CC3)nn2)[C@@H](O)C[C@@H]1c1ccccc1	1.63%
CC1(C)C2CCC1(C)C(OC(=O)CCn1ccnc1)C2 (stereo unspecified)	0.23%
CCNc1nc(-c2cc3ccccc3o2)cs1	4.56% (active)
COc1ccc(NC(=O)N(C)C[C@@H]2OCc3cn(nn3)CCCC(=O)N([C@H](C)CO)C[C@H]2C)c(OC)c1	-0.22%
Cc1nn(C)c(C(=O)NNC(=S)NC2CCCCC2)c1Cl	-0.26%
COc1ccc(CN2C(=O)C(CC(=O)NC3CCCCC3)CC(C(=O)N3CCOCC3)=C2C)cc1 (stereo unspecified)	0.35%
C=CCOc1ccccc1NC(=O)CN1C(=O)CNC1=O	4.47% (active)
C[C@@H]1CN([C@@H](C)CO)C(=O)CCCn2cc(nn2)CO[C@H]1CN(C)S(=O)(=O)c1ccc(-n2cccn2)cc1	1.04%
O=C(Cc1c(O)c2ccccc2[nH]c1=O)NCc1ccccc1	1.32%
O=C(O)c1ccccc1Cc1ccc(F)c2ccccc12	1.12%
O=C(c1ccc(CS(=O)Cc2ccccc2Cl)o1)N1CCN(c2ccccc2)CC1 (stereo unspecified)	0.5%
c1ccc(-c2c[nH]c(-c3ccccc3)c2)cc1	4.28% (active)
